In paper PMC4336329 (PLoS ONE, 2015):
Screen size: about 310,000 compounds; about 14,000 (4.5%) showed an effect of 50% or more. Effects have a minus sign here. The sample as a whole holds a higher share of strong results than the screen did.

target: human ether-à-go-go-related gene (hERG) potassium channel (human, UniProt Q12809); experiment: primary screen, population patch clamp on CHO cells stably expressing hERG; higher = less effect of the substance
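Note: peak tail current of the secondary pulse compared with the same well before compound.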

Sequence of human ether-à-go-go-related gene (hERG) potassium channel (Q12809 whole entry, looked up): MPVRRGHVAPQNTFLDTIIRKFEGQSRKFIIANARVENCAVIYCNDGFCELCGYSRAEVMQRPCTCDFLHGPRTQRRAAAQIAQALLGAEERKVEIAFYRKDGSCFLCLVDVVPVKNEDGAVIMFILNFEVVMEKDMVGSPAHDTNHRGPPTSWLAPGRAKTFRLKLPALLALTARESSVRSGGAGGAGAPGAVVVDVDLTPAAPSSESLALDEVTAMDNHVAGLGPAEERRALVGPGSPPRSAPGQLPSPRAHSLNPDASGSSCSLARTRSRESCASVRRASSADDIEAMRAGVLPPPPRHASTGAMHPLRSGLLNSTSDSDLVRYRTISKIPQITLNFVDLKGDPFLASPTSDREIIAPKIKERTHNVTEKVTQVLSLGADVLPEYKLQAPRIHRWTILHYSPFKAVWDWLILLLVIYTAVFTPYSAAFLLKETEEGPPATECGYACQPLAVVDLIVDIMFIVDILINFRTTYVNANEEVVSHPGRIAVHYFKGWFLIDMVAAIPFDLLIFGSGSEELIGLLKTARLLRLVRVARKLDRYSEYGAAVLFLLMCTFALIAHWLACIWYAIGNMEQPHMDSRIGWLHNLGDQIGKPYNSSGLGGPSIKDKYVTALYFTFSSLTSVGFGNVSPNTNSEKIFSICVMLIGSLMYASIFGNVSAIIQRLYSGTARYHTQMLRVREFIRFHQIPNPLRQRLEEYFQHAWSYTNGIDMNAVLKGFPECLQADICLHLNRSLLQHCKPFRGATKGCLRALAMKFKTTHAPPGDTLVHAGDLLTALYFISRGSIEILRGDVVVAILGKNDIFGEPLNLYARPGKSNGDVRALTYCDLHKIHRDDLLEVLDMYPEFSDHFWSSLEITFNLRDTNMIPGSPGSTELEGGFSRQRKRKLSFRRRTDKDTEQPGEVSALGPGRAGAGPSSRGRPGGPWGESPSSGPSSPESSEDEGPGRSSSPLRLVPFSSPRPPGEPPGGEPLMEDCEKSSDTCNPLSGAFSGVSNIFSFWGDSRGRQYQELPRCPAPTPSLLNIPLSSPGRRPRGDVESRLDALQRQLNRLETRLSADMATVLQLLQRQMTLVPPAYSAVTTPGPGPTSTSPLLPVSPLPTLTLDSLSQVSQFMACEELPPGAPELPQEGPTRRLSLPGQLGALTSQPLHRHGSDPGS

Question: For `NC(=O)CSc1nccn1Cc1ccc(Cl)cc1`, which “hERG current change (%, negative = inhibition) at 10uM” value is on record?
Answer: 19.1%

Question: Which “hERG current change (%, negative = inhibition) at 10uM” value does the source give for `CCOn1c(=O)c(=O)n(OC)c2ccccc21` here?
Answer: -6.73%

Question: For `CCOC(=O)c1cnn(-c2ccccc2)c1NC(=O)CN1CCOCC1`, which “hERG current change (%, negative = inhibition) at 10uM” value is on record?
Answer: 16.1%

Question: `COc1ccc(C(=O)Nc2ccc3c(c2)nc(CN2CCCC2)n3C)cc1` was tested. Which “hERG current change (%, negative = inhibition) at 10uM” value did it give?
Answer: -44.4%

Question: With `CC(C)(C)C(=O)COC(=O)c1cc(-c2ccncc2)nc2ccccc12` as the molecule, how does the “hERG current change (%, negative = inhibition) at 10uM” value read?
Answer: -8.43%

Question: With `O=C(CSc1nc2scc(-c3ccccc3)c2c(=O)[nH]1)NCCc1ccccc1` as the molecule, how does the “hERG current change (%, negative = inhibition) at 10uM” value read?
Answer: -1.09%

Question: With `CC(C)c1nnc(NC(=O)CC(C)c2ccccc2)s1` (centres unmarked) as the molecule, how does the “hERG current change (%, negative = inhibition) at 10uM” value read?
Answer: 1.39%

Question: How did the “hERG current change (%, negative = inhibition) at 10uM” value turn out when `N#Cc1ccccc1/C=N/Nc1nc(-c2ccccc2)c2cc(Br)ccc2n1` was run?
Answer: -67.4%

Question: How did the “hERG current change (%, negative = inhibition) at 10uM” value turn out when `CCCCc1cc(=O)oc2cc(C)cc(OCC(=O)NCc3cccnc3)c12` was run?
Answer: -54.1%

Question: How did the “hERG current change (%, negative = inhibition) at 10uM” value turn out when `CCN(CC)CCCNC(=O)Cn1cnc2ccc(S(=O)(=O)N3CCC(C)CC3)cc2c1=O` was run?
Answer: -0.31%

Question: For `Br.CCCCn1c(=N)n(CCOc2ccc(C)cc2)c2ccccc21`, which “hERG current change (%, negative = inhibition) at 10uM” value is on record?
Answer: -73.1%

Question: How did the “hERG current change (%, negative = inhibition) at 10uM” value turn out when `CCCCc1c(O)c2ccccc2[nH]c1=O` was run?
Answer: 0.685%

Question: Which “hERG current change (%, negative = inhibition) at 10uM” value does the source give for `CCCCn1c(=O)c(C(=O)c2ccccc2)nc2ccccc21` here?
Answer: -30.4%

Question: `OCCC1CN(CCCc2ccccc2)CCN1Cc1ccc(F)cc1` (centres unmarked) was tested. Which “hERG current change (%, negative = inhibition) at 10uM” value did it give?
Answer: -66.6%

Question: For `COc1ccc(C(CNC(=O)C(C)(C)Oc2ccc(Cl)cc2)N2CCCC2)cc1` (centres unmarked), which “hERG current change (%, negative = inhibition) at 10uM” value is on record?
Answer: -50.1%

Question: How did the “hERG current change (%, negative = inhibition) at 10uM” value turn out when `COc1ccc(S(=O)(=O)N2CCCN(CC(=O)Nc3ccc(NC(C)=O)cc3)CC2)cc1` was run?
Answer: 2.8%

Question: How did the “hERG current change (%, negative = inhibition) at 10uM” value turn out when `Cc1cc(OCC(=O)NCc2cccnc2)c2c3c(c(=O)oc2c1)CCCC3` was run?
Answer: -40.1%

Question: For `O=C(CN1CCCC1)Nc1ccc(Cl)cc1C(F)(F)F`, which “hERG current change (%, negative = inhibition) at 10uM” value is on record?
Answer: 0.32%

Question: With `CC(=O)Nc1ccccc1NC(=O)C/C(C)=N/NC(=O)Cc1cccc2ccccc12` as the molecule, how does the “hERG current change (%, negative = inhibition) at 10uM” value read?
Answer: 10.8%

Question: With `COCCN(Cc1cc2cc3c(cc2nc1Cl)OCO3)C(C)=O` as the molecule, how does the “hERG current change (%, negative = inhibition) at 10uM” value read?
Answer: 3.81%

Question: Which “hERG current change (%, negative = inhibition) at 10uM” value does the source give for `CN(C)C(CNC(C(=O)Nc1ccc([N+](=O)[O-])cc1Br)c1ccccc1)c1ccccc1` (centres unmarked) here?
Answer: -66.5%

Question: For `COc1cc(NC(=O)CN2CCN(C(=O)C3CCCO3)CC2)c(OC)cc1Cl` (centres unmarked), which “hERG current change (%, negative = inhibition) at 10uM” value is on record?
Answer: -12.5%

Question: Which “hERG current change (%, negative = inhibition) at 10uM” value does the source give for `CCCC(=O)Nc1ccc(C(=O)NCc2ccccn2)cc1` here?
Answer: 14.2%

Question: For `COc1ccc(OC)c(-c2cc(C(=O)N/N=C(\C)c3cccnc3)c3ccccc3n2)c1`, which “hERG current change (%, negative = inhibition) at 10uM” value is on record?
Answer: -65.5%

Question: With `Cc1ccc(NC(=O)c2sc(Cl)nc2-c2ccccc2)cc1C` as the molecule, how does the “hERG current change (%, negative = inhibition) at 10uM” value read?
Answer: 3.94%

Question: With `Cc1ccc(Sc2ncccc2COC(=O)NC(C)C)cc1` as the molecule, how does the “hERG current change (%, negative = inhibition) at 10uM” value read?
Answer: 4.99%

Question: With `Cc1cc(NCC2CCCO2)n2c(nc3ccccc32)c1C#N` (centres unmarked) as the molecule, how does the “hERG current change (%, negative = inhibition) at 10uM” value read?
Answer: -21.2%

Question: Which “hERG current change (%, negative = inhibition) at 10uM” value does the source give for `CC(C(=O)Nc1nccs1)c1ccc([N+](=O)[O-])cc1` (centres unmarked) here?
Answer: -72%

Question: For `COc1ccc(NC(=O)c2sc(NC(=O)COc3ccccc3)nc2C)cc1`, which “hERG current change (%, negative = inhibition) at 10uM” value is on record?
Answer: 1.76%

Question: How did the “hERG current change (%, negative = inhibition) at 10uM” value turn out when `CCN1C(=O)/C(=C\N2CCN(c3ccc(F)cc3)CC2)SC1=S` was run?
Answer: 15.5%

Question: For `CC(C)c1onc(C(=O)N2CCN(c3ccc(F)cc3)CC2)c1[N+](=O)[O-]`, which “hERG current change (%, negative = inhibition) at 10uM” value is on record?
Answer: -19.9%

Question: For `O=C(NCCc1ccc(F)cc1)c1cc([N+](=O)[O-])ccc1N1CCOCC1`, which “hERG current change (%, negative = inhibition) at 10uM” value is on record?
Answer: -71.4%

Question: Which “hERG current change (%, negative = inhibition) at 10uM” value does the source give for `Nc1c(Cl)cc(-c2csc(N3CCCC3c3nc4cc(Cl)c(Cl)cc4n3CCCO)n2)cc1Cl` (centres unmarked) here?
Answer: -2.8%

Question: Which “hERG current change (%, negative = inhibition) at 10uM” value does the source give for `Nc1nc(Cl)nc2ccc(Br)cc12` here?
Answer: 7.87%

Question: How did the “hERG current change (%, negative = inhibition) at 10uM” value turn out when `CCN(CC)CCCNC(=O)c1csc(Nc2cccc3ccccc23)n1` was run?
Answer: -71.6%

Question: For `COc1cc(NC(=O)c2cc3ccccc3o2)c(OC)cc1Br`, which “hERG current change (%, negative = inhibition) at 10uM” value is on record?
Answer: 5.55%

Question: With `COc1ccccc1C(=O)Oc1ccc(N2C(=O)CCC2=O)cc1` as the molecule, how does the “hERG current change (%, negative = inhibition) at 10uM” value read?
Answer: -0.543%

Question: Which “hERG current change (%, negative = inhibition) at 10uM” value does the source give for `CCCn1nnnc1NC(=O)c1ccc(C)cc1Cl` here?
Answer: 5.02%

Question: With `O=c1c2cc(NC(=S)N3CCCC3)ccc2nc2n1CCCCC2` as the molecule, how does the “hERG current change (%, negative = inhibition) at 10uM” value read?
Answer: -28%

Question: For `Cc1ccc(NC(=O)CSc2nnc(C)n2-c2ccccc2)cc1`, which “hERG current change (%, negative = inhibition) at 10uM” value is on record?
Answer: -3.7%

Question: `Cc1oc(-c2cccc(Cl)c2)nc1CN1CCC(C(=O)NCC2CCCO2)CC1` (centres unmarked) was tested. Which “hERG current change (%, negative = inhibition) at 10uM” value did it give?
Answer: -57.1%

Question: `COc1ccc(NS(=O)(=O)c2cccc(C(=O)N(C)Cc3ccc(SC)cc3)c2)cc1` was tested. Which “hERG current change (%, negative = inhibition) at 10uM” value did it give?
Answer: -9.93%

Question: For `Cc1ccc(-n2c(SCn3nnc4ccccc4c3=O)nnc2-c2cccnc2)c(C)c1`, which “hERG current change (%, negative = inhibition) at 10uM” value is on record?
Answer: -39.3%

Question: With `O=C(NC(=S)Nc1ccc2cn[nH]c2c1)c1ccccc1` as the molecule, how does the “hERG current change (%, negative = inhibition) at 10uM” value read?
Answer: -2.32%

Question: For `CC(C)(C)c1ccc(C(=O)N/C(=C\c2cccc([N+](=O)[O-])c2)C(=O)Nc2cccc(C(=O)O)c2)cc1`, which “hERG current change (%, negative = inhibition) at 10uM” value is on record?
Answer: 12.7%

Question: How did the “hERG current change (%, negative = inhibition) at 10uM” value turn out when `CCCN1CCN(CCCNC(=S)Nc2ccc(OC)cc2)CC1` was run?
Answer: -22.8%

Question: `Cc1ccc(S(=O)(=O)NCC(=O)N/N=C/c2ccc(Cl)cc2)cc1` was tested. Which “hERG current change (%, negative = inhibition) at 10uM” value did it give?
Answer: -3.55%

Question: For `C1CN(CCN2CCOCC2)CCN1`, which “hERG current change (%, negative = inhibition) at 10uM” value is on record?
Answer: 21%

Question: `Cc1c(N2C(=O)c3ccc(F)cc3C2=O)c(=O)n(-c2ccccc2)n1C` was tested. Which “hERG current change (%, negative = inhibition) at 10uM” value did it give?
Answer: 13.6%

Question: With `O=C(Nc1ccc(NC(=O)c2ccc([N+](=O)[O-])o2)cc1Cl)c1ccco1` as the molecule, how does the “hERG current change (%, negative = inhibition) at 10uM” value read?
Answer: 9.42%

Question: With `Cc1cccc(C(=O)NC(=S)N2CCN(C(=S)NC(=O)c3cccc(C)c3)CC2)c1` as the molecule, how does the “hERG current change (%, negative = inhibition) at 10uM” value read?
Answer: -0.873%

Question: `CN(C)CCNC(=S)Nc1ccc(F)c(F)c1F` was tested. Which “hERG current change (%, negative = inhibition) at 10uM” value did it give?
Answer: 22.3%

Question: `Cc1ccc(CC(=O)Nc2cc(C)ccn2)cc1` was tested. Which “hERG current change (%, negative = inhibition) at 10uM” value did it give?
Answer: 11.2%
